Hit rate of the full screen: of about 5,500 compounds, about 2,000 (36%) were called active. About 18% were inconclusive and are not listed. Rule as the data show it: active = normalized growth mostly below about 0.91 (no sharp cut-off); inconclusive = no clear call, values can overlap the other calls; inactive = mostly above about 0.92. Some of the results follow.
Assay: chemical genetic growth profiling, strain panel (AID 1159580);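 also: tested at 20 µM; growth read once vehicle control cultures reached saturation at 30 °C; 1 = growth at the plate median or of vehicle wells; lower values mean less growth of the strain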
Conditions: growth OD
[1] = S. cerevisiae deletion strains, locus YAL013W, strain DEP1, stronger effect = lower value
[2] = S. cerevisiae deletion strains, locus YBR229C, strain ROT2, stronger effect = lower value
[3] = S. cerevisiae deletion strains, locus YDL101C, strain DUN1, stronger effect = lower value
[4] = S. cerevisiae deletion strains, locus YDL134C, strain PPH21, stronger effect = lower value
[5] = S. cerevisiae deletion strains, locus YDR150W, strain NUM1, stronger effect = lower value
[6] = S. cerevisiae deletion strains, locus YEL061C, strain CIN8, stronger effect = lower value
[7] = S. cerevisiae deletion strains, locus YGR078C, strain PAC10, stronger effect = lower value
[8] = S. cerevisiae deletion strains, locus YHR030C, strain SLT2, stronger effect = lower value
[9] = S. cerevisiae deletion strains, locus YJR043C, strain POL32, stronger effect = lower value
[10] = S. cerevisiae deletion strains, locus YJR075W, strain HOC1, stronger effect = lower value
[11] = S. cerevisiae deletion strains, locus YLR039C, strain RIC1, stronger effect = lower value
[12] = S. cerevisiae deletion strains, locus YLR262C, strain YPT6, stronger effect = lower value
[13] = S. cerevisiae deletion strains, locus YMR263W, strain SAP30, stronger effect = lower value
[14] = S. cerevisiae deletion strains, locus YMR307W, strain GAS1, stronger effect = lower value
[15] = S. cerevisiae deletion strains, locus YNL153C, strain GIM3, stronger effect = lower value
[16] = S. cerevisiae deletion strains, locus YNL322C, strain KRE1, stronger effect = lower value
[17] = S. cerevisiae deletion strains, locus YOL006C, strain TOP1, stronger effect = lower value
[18] = S. cerevisiae deletion strains, locus YPL055C, strain LGE1, stronger effect = lower value
[19] = S. cerevisiae deletion strains, locus YPL241C, strain CIN2, stronger effect = lower value
[20] = S. cerevisiae strains, strain wild type, stronger effect = lower value
[21] = S. cerevisiae deletion strains, locus YHR087W, strain rtc3, stronger effect = lower value
[22] = S. cerevisiae deletion strains, locus YJL187C, strain SWE1, stronger effect = lower value
[23] = S. cerevisiae deletion strains, locus YLR058C, strain SHM2 (second series), stronger effect = lower value
[24] = S. cerevisiae deletion strains, locus YLR085C, strain ARP6, stronger effect = lower value
[25] = S. cerevisiae deletion strains, locus YML094W, strain GIM5, stronger effect = lower value
[26] = S. cerevisiae deletion strains, locus YMR219W, strain ESC1, stronger effect = lower value
[27] = S. cerevisiae deletion strains, locus YNL298W, strain CLA4 (second series), stronger effect = lower value
[28] = S. cerevisiae deletion strains, locus YNR030W, strain Alg12, stronger effect = lower value
[29] = S. cerevisiae deletion strains, locus YPR135W, strain CTF4, stronger effect = lower value

Measured: normalized growth

CN(C)CCC[C@@]1(c2ccc(F)cc2)OCc2cc(C#N)ccc21
inactive: [1] 1.02 | S. cerevisiae deletion strains, locus YBR021W, strain FUR4, stronger effect = lower value 1.02 | [2] 1.01 | S. cerevisiae deletion strains, locus YCL029C, strain bik1, stronger effect = lower value 1.02 | S. cerevisiae deletion strains, locus YDL035C, strain GPR1, stronger effect = lower value 1.02 | S. cerevisiae deletion strains, locus YDL074C, strain BRE1, stronger effect = lower value 1.02 | [3] 1.02 | [4] 1.01 | S. cerevisiae deletion strains, locus YDL185W, strain tfp1, stronger effect = lower value 1.03 | S. cerevisiae deletion strains, locus YDL192W, strain arf1, stronger effect = lower value 1.02 | S. cerevisiae deletion strains, locus YDR101C, strain arx1, stronger effect = lower value 1.02 | [5] 1.02 | S. cerevisiae deletion strains, locus YDR162C, strain NBP2, stronger effect = lower value 1.01 | S. cerevisiae deletion strains, locus YDR318W, strain mcm21, stronger effect = lower value 1.03 | S. cerevisiae deletion strains, locus YDR388W, stronger effect = lower value 1.02 | S. cerevisiae deletion strains, locus YDR502C, strain sam2, stronger effect = lower value 1.02 | [6] 1.01 | S. cerevisiae deletion strains, locus YER110C, stronger effect = lower value 1.03 | S. cerevisiae deletion strains, locus YER155C, strain BEM2, stronger effect = lower value 1.01 | S. cerevisiae deletion strains, locus YER167W, strain BCK2, stronger effect = lower value 1.02 | S. cerevisiae deletion strains, locus YGL078C, strain dbp3, stronger effect = lower value 1.03 | S. cerevisiae deletion strains, locus YGL086W, strain mad1, stronger effect = lower value 1.02 | S. cerevisiae deletion strains, locus YGL248W, strain PDE1, stronger effect = lower value 1.02 | [7] 1.03 | S. cerevisiae deletion strains, locus YGR135W, strain pre9, stronger effect = lower value 1.03 | S. cerevisiae deletion strains, locus YGR229C, strain SMI1, stronger effect = lower value 1.02 | S. cerevisiae deletion strains, locus YGR252W, strain gcn5, stronger effect = lower value 1.06 | [8] 1.01 | S. cerevisiae deletion strains, locus YHR079C, strain IRE1 (second series), stronger effect = lower value 1.02 | S. cerevisiae deletion strains, locus YHR094C, strain hxt1, stronger effect = lower value 1.02 | S. cerevisiae deletion strains, locus YHR129C, strain ARP1, stronger effect = lower value 1.01 | S. cerevisiae deletion strains, locus YHR200W, strain rpn10, stronger effect = lower value 1.02 | S. cerevisiae deletion strains, locus YIL066C, strain RNR3, stronger effect = lower value 1.03 | S. cerevisiae deletion strains, locus YIL073C, strain SPO22, stronger effect = lower value 1.06 | S. cerevisiae deletion strains, locus YIL125W, strain kgd1, stronger effect = lower value 1.02 | S. cerevisiae deletion strains, locus YIR030C, strain dcg1, stronger effect = lower value 1.02 | S. cerevisiae deletion strains, locus YJL095W, strain BCK1, stronger effect = lower value 1.02 | S. cerevisiae deletion strains, locus YJL134W, strain LCB3, stronger effect = lower value 1.03 | S. cerevisiae deletion strains, locus YJL168C, strain set2, stronger effect = lower value 1.02 | S. cerevisiae deletion strains, locus YJL187C, strain SWE1 (second series), stronger effect = lower value 1.02 | [9] 1.01 | [10] 1.01 | S. cerevisiae deletion strains, locus YKL009W, strain mrt4, stronger effect = lower value 1.03 | S. cerevisiae deletion strains, locus YKL068W, stronger effect = lower value 1.02 | S. cerevisiae deletion strains, locus YKL085W, strain MDH1 (second series), stronger effect = lower value 0.999 | S. cerevisiae deletion strains, locus YKL085W, strain MDH1, stronger effect = lower value 0.999 | S. cerevisiae deletion strains, locus YKL190W, strain CNB1, stronger effect = lower value 1.03 | S. cerevisiae deletion strains, locus YKR001C, strain vps1, stronger effect = lower value 1.03 | [11] 1.04 | S. cerevisiae deletion strains, locus YLR058C, strain SHM2, stronger effect = lower value 1.02 | S. cerevisiae deletion strains, locus YLR102C, strain apc9, stronger effect = lower value 1.02 | [12] 1.04 | S. cerevisiae deletion strains, locus YLR268W, strain sec22, stronger effect = lower value 1.01 | S. cerevisiae deletion strains, locus YLR330W, strain CHS5, stronger effect = lower value 1.01 | S. cerevisiae deletion strains, locus YLR342W, strain FKS1 (second series), stronger effect = lower value 1.03 | S. cerevisiae deletion strains, locus YLR371W, strain rom2, stronger effect = lower value 1.02 | S. cerevisiae deletion strains, locus YLR418C, strain cdc73, stronger effect = lower value 1 | S. cerevisiae deletion strains, locus YML016C, strain PPZ1, stronger effect = lower value 1.02 | S. cerevisiae deletion strains, locus YML032C, strain rad52, stronger effect = lower value 1.02 | S. cerevisiae deletion strains, locus YML124C, strain tub3, stronger effect = lower value 1.01 | S. cerevisiae deletion strains, locus YMR078C, strain ctf18, stronger effect = lower value 1.03 | S. cerevisiae deletion strains, locus YMR223W, strain ubp8, stronger effect = lower value 1.04 | [13] 1.02 | [14] 1.05 | S. cerevisiae deletion strains, locus YNL067W, strain RPL9B, stronger effect = lower value 1.02 | S. cerevisiae deletion strains, locus YNL128W, strain TEP1, stronger effect = lower value 1.02 | [15] 1.01 | S. cerevisiae deletion strains, locus YNL233W, strain BNI4, stronger effect = lower value 1.01 | S. cerevisiae deletion strains, locus YNL250W, strain rad50, stronger effect = lower value 1.03 | S. cerevisiae deletion strains, locus YNL271C, strain bni1, stronger effect = lower value 1.03 | S. cerevisiae deletion strains, locus YNL298W, strain CLA4, stronger effect = lower value 1.04 | S. cerevisiae deletion strains, locus YNL307C, strain MCK1, stronger effect = lower value 1.02 | [16] 1.01 | S. cerevisiae deletion strains, locus YNR052C, strain pop2, stronger effect = lower value 1.02 | [17] 1.05 | S. cerevisiae deletion strains, locus YOL012C, strain htz1 1.16 | S. cerevisiae deletion strains, locus YOL147C, strain pex11, stronger effect = lower value 1.02 | S. cerevisiae deletion strains, locus YOR061W, strain CKA2, stronger effect = lower value 1.02 | S. cerevisiae deletion strains, locus YOR069W, strain VPS5, stronger effect = lower value 1.01 | S. cerevisiae deletion strains, locus YOR136W, strain idh2, stronger effect = lower value 1.02 | S. cerevisiae deletion strains, locus YOR144C, strain elg1, stronger effect = lower value 1.02 | S. cerevisiae deletion strains, locus YOR184W, strain ser1, stronger effect = lower value 1.03 | S. cerevisiae deletion strains, locus YOR316C, strain cot1, stronger effect = lower value 1.02 | [18] 1.03 | [19] 1.01 | S. cerevisiae deletion strains, locus YPR119W, strain clb2, stronger effect = lower value 1.01 | S. cerevisiae deletion strains, locus YPR141C, strain kar3, stronger effect = lower value 1.03 | S. cerevisiae deletion strains, locus YPR163C, strain tif3, stronger effect = lower value 1.02 | S. cerevisiae deletion strains, locus YPR167C, strain met16, stronger effect = lower value 1.02 | S. cerevisiae deletion strains, strain wtn01, stronger effect = lower value 1.01 | [20] 1.02

CCCc1ccc(-c2nc(-c3ccc(C)cc3)no2)cc1
inactive: [1] 0.999 | [2] 0.994 | [3] 0.971 | [5] 1.01 | [6] 1.01 | [7] 0.973 | [8] 1 | [21] 0.984 | [22] 0.978 | [9] 0.991 | [10] 0.95 | [11] 1.09 | [23] 0.995 | [24] 1.02 | [12] 1.04 | [25] 0.988 | [26] 0.992 | [13] 0.994 | [14] 1.04 | [15] 0.965 | [27] 0.987 | [16] 0.989 | [28] 0.973 | [18] 0.975 | [19] 0.941 | [29] 1.06 | [20] 1.01

CCCc1ccc(/C(C)=N\O)cc1
active: [2] 0.921 | [6] 0.902 | [21] 0.909 | [22] 0.926 | [10] 0.816 | [11] 0.777 | [23] 0.92 | [24] 0.756 | [26] 0.932 | [16] 0.919 | [29] 0.518
inactive: [1] 0.939 | [3] 0.955 | [4] 0.965 | [5] 0.858 | [7] 0.93 | [8] 0.778 | [9] 0.949 | [12] 0.834 | [25] 0.947 | [13] 0.963 | [14] 1.18 | [15] 0.946 | [27] 0.94 | [28] 0.96 | [17] 0.945 | [18] 0.848 | [19] 0.949

C/C(=N/O)c1ccc2c(c1)C(C)(C)CCC2(C)C
inactive: [1] 1.01 | [2] 0.987 | S. cerevisiae deletion strains, locus YCL061C, strain MRC1, stronger effect = lower value 0.964 | [3] 1.01 | [4] 0.99 | [5] 0.985 | [6] 0.995 | [7] 0.981 | [8] 0.984 | [21] 0.977 | [22] 0.976 | [9] 0.989 | [10] 0.954 | [11] 0.847 | [23] 0.985 | [24] 0.963 | [12] 0.939 | [25] 0.992 | [26] 0.991 | [13] 0.979 | [14] 0.92 | [15] 0.967 | [27] 0.962 | [16] 0.995 | [28] 0.958 | [18] 0.996 | [19] 0.953 | [29] 0.915

— PubChem BioAssay AID1159580 (chemical genetic matrix, 2015)
